From PubChem
Hits are enriched below; roughly 3.3% of the tested compounds scored in any of these assays.
UBC9 SUMO inh – blocks human SUMOylation mediated by UBC9; HTRF SUMOylation assay, SAE1/SAE2 + UBC9, in vitro; inhibition, % at 35 µM; P63279; actives 0.36% (n = 290,000); in the data active = inhibition above about 50%, passing the limit was not always enough
Target sequence (P63279 whole entry, looked up): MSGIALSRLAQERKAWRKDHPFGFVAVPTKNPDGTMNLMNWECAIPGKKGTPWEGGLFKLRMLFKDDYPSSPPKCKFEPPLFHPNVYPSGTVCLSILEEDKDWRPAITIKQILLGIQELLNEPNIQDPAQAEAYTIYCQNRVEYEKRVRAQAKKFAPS
sPLA2-III inh – Inhibits HGIII-sPLA2 liposome hydrolysis, primary screen. QFRET BODIPY PC-A2 liposome hydrolysis, fluorescence. actives 0.56% (n = 370,000). Q9NZ20. inhibition, % at 12.2 µM. AID 743126;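 active = inhibition above mean plus 3 SD of compounds lying within the high and low control bounds, cut at about 19% in these data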;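 note: 0% = median of test compound wells and 100% = no enzyme DMSO wells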
NR3A LBD binder – NR3A (human) ligand-binding domain modulation; NR3A LBD differential scanning fluorimetry, Tm shift; 0% = protein alone, 100% = glycine-bound protein; Tm shift relative to glycine control, % at 25 µM; actives 2.5% (n = 340,000); AID 1259313;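 active = melting temperature shift of at least 10% of the positive control shift, at one fixed dose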
UBC13 inh – blocks human UBC13 polyubiquitin chain formation; TR-FRET; inhibition, % at 20 µM; actives 0.47% (n = 330,000); AID 485273; in the data active = inhibition above about 45%, passing the limit was not always enough
Target sequence (P61088 whole entry, looked up): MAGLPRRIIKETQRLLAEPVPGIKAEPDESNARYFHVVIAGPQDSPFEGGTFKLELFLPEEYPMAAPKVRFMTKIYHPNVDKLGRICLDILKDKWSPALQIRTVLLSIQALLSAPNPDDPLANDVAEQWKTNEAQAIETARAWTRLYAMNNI
The depositor's hits bear a star; nt = no result shown.

SMILES | UBC9 SUMO inh | sPLA2-III inh | NR3A LBD binder | UBC13 inh
Clc1nc(Nc2ccccc2)nc(Nc2ccccc2)n1 | -7 | 3 | 18* | -8
C[C@H](CO)N1C[C@H](C)[C@@H](CN(C)C(=O)Nc2ccc(C(F)(F)F)cc2)Oc2ccc(NC(=O)Nc3ccc(C(F)(F)F)cc3)cc2C1=O | nt | -31 | 10* | -2
Cc1ccc(OCCNC(=O)CCNS(=O)(=O)c2ccc(C)cc2)cc1 | nt | 1 | -3 | -4
COc1cc(/C=C(\C#N)c2nc3ccccc3[nH]2)cc(Br)c1OCc1ccccc1 | -4 | -7 | 17* | -19
COc1ccc(/C=C(\C#N)C(=O)OCC(=O)NCc2ccccc2Cl)cc1 | 55* | 2 | 4 | -3
CCCCNS(=O)(=O)c1ccc2nc(SCC(=O)Nc3ccccc3Cl)[nH]c2c1 | -8 | -74 | 5 | -1
O=C(/C=C/c1ccccc1)NC(NC(=S)Nc1cccc(O)c1)C(Cl)(Cl)Cl (configuration not stated) | -3 | -20 | 21* | -2
COC(=O)[C@]12C[C@H](CC(=O)N3CCCC3)C(=O)N(CCc3ccc(OC)c(OC)c3)C1=C[C@H](C(C)C)O[C@@H]2C1CC1 | nt | 11 | nt | nt
O=C(O)c1ccccc1SCc1nc2ccccn2c1Br | 16 | 3 | 0 | -1
Cc1[nH]nc(SCC(=O)Nc2cccc(O)c2)c1[N+](=O)[O-] | -5 | -13 | 22* | 4
CCOC(=O)N1CCN(C(=O)Nc2ccc3nc(C)sc3c2)CC1 | 16 | 7 | 3 | -2
O=c1/c(=C\c2cc([N+](=O)[O-])cc([N+](=O)[O-])c2O)sc2nc3ccccc3n12 | 26 | nt | 31* | -84
COc1ccc(-c2cn[nH]c2-c2ccc(OCc3ccc([N+](=O)[O-])cc3)cc2O)cc1 | -55 | -20 | 30* | 1
COc1ccc(C(=O)Nc2ccccc2C(=O)N/N=C/c2cccc3ccccc23)cc1 | -2 | 8 | 14* | -13
O=C(Nc1ccccc1)c1ccc(S(=O)(=O)NCC2CCCO2)cc1 (configuration not stated) | 16 | -5 | 0 | -1
COc1cccc(-c2nnc(SCC(=O)OC(C)C)n2-c2ccc(Cl)cc2)c1 | nt | -6 | nt | nt
CN(C)c1ccc(Cn2c(=O)n(Cc3ccc(C(=O)NCC4COC4)cc3)c(=O)c3ccccc32)cc1 | nt | 3 | nt | nt
CCN(CC)C(=O)Oc1cc(=O)n(C)c2ccccc12 | 7 | 5 | 25* | -7
CCCCCCCCN1C(=O)[C@@H](CC(=O)NCc2ccccc2)C[C@@]2(C(=O)OC)C1=C[C@H](C(C)C)O[C@@H]2C1CC1 | nt | -4 | nt | nt
COc1cc(/C=N/NS(=O)(=O)c2ccccc2)c(OC)c(OC)c1 | -17 | 0 | -2 | -7
O=C(Nc1ccc(OC(F)F)c(Cl)c1)c1ccccn1 | 3 | -2 | 1 | 4
Nc1n[nH]c(=S)n1/N=C1/C(=O)Nc2ccccc21 | 0 | 18 | 26* | nt
CCOc1ccc2nc(N(CCCN(C)C)C(=O)c3ccc4c(c3)CCCC4)sc2c1 | 2 | -3 | 1 | 42
CCCCCCCCCCCCCCCC[n+]1cccc2ccccc21 | 18 | -2 | 39* | 102*
O=C(Cc1cccs1)Nc1ccc(-c2nc3ccccc3[nH]2)cc1 | -2 | -8 | 32* | 9
SMILES | UBC9 SUMO inh | sPLA2-III inh | NR3A LBD binder | UBC13 inh
O=[N+]([O-])c1ccc(S(=O)(=O)Nc2nc(-c3ccccc3)cs2)cc1 | 12 | -35 | 0 | -21
O=C(NC12CC3CC(CC(C3)C1)C2)c1cc([N+](=O)[O-])ccc1N1CCOCC1 | 11 | -1 | 13* | -7
O=C(Cn1nnc(-c2ccccc2NC(=O)c2cccs2)n1)Nc1ccccc1 | 2 | -3 | 22* | 3
NC(=S)NN=Cc1nccc2ccccc12 | nt | 1 | 2 | nt
COc1ccc(S(=O)(=O)N2CCCC2CNC(=O)C(=O)Nc2cccc(F)c2)cc1 (configuration not stated) | nt | -18 | -3 | -3
Cc1nnc(SCc2nc(N)nc(Nc3ccccc3)n2)s1 | -14 | -5 | 2 | 2
O=C(CSCc1ccc(Cl)cc1)Nc1cccc(C(=O)Nc2ccccc2C(=O)O)c1 | -2 | -44 | 10* | -5
CN(C(=O)c1ccc(NC(=O)Cc2ccc(NC(=O)C3CCN(C(=O)CCc4ccccc4)CC3)cc2)cc1)C1CC1 | nt | -26 | -1 | -8
COC(=O)C1CN(C2CCCC2)CCS(=O)(=O)N1Cc1ccc(C(F)(F)F)cc1 (configuration not stated) | nt | -4 | nt | nt
COc1ccc(NC(=O)c2cn(-c3ccccc3)nc2-c2cc3ccccc3o2)cc1 | -10 | 0 | 11* | 6
O=C(O)c1ccc(-c2noc(-c3cccc(C(F)(F)F)c3)n2)cc1 | nt | 11 | 13* | -10
Cc1ccc2nc(/C(C#N)=C/c3ccc(-c4cccc([N+](=O)[O-])c4)o3)[nH]c2c1 | 3 | 3 | 13* | nt
Cc1ccc2[nH]c(C(=O)N/N=C/c3ccc([N+](=O)[O-])cc3)c(C)c2c1 | 5 | -15 | 20* | -14
CC(C)CSC1=NSC2=NC(=O)/C(=C\c3cccs3)C(=N)N12 | 7 | -24 | 11* | -15
O=C(N/N=C/c1cn(-c2cccs2)nc1-c1ccccc1)c1ccccc1O | -25 | -22 | 26* | -16
CCOC(=O)CC[C@@H]1CC[C@]2(CCCN(Cc3nccn3C)C2)O1 | nt | 6 | nt | nt
N#C/C(=C\c1ccc(OCc2ccccc2)cc1)C(N)=O | -3 | -1 | 12* | -9
NC(=S)n1[nH]c(-c2ccc([N+](=O)[O-])cc2)c(N=Nc2cccc(Cl)c2)c1=O | nt | -4 | 25* | -45
N#C/C(=C\c1c(Cl)cccc1Cl)c1nc2ccccc2[nH]1 | 38 | -7 | -7 | 2
Cc1nc(SCC(=O)NCC2CCCO2)c2c3c(sc2n1)CCC3 (configuration not stated) | -6 | -7 | 20* | 10
COc1ccc(CNC(=O)Nc2ccc(OC)cc2)cc1 | 6 | 9 | nt | 3
COc1cccc(NC(=O)Nc2nnc(CC(=O)Nc3ccccc3)s2)c1 | 26 | -79 | 23* | -10
Cc1[nH]c(=O)nc(SCc2cccc(Cl)c2)c1C#N | 14 | -19 | -4 | 3
COc1ccc(S[C@]2(C(=O)N(C)C)CC(=O)N(C(=O)CCc3ccccc3)[C@@H]2c2ccc(OC)cc2)cc1 | nt | 0 | nt | nt
Cc1nc(-c2ccccc2)sc1C(=O)NN | 15 | -1 | 1 | 5
SMILES | UBC9 SUMO inh | sPLA2-III inh | NR3A LBD binder | UBC13 inh
CC(=O)c1cccc(Nc2nc(-c3ccccc3)nc3ccccc23)c1 | 6 | -2 | 23* | 9
Cc1ccc(NC(=O)Nc2nc3ccc(S(C)(=O)=O)cc3s2)cc1 | nt | 4 | 28* | 2
CC1C(=O)C(C)C(c2ccc(Br)cc2)NC1c1ccc(Br)cc1 (configuration not stated) | -26 | 1 | -14 | -14
O=C(NC(=S)Nc1cccc(O)c1)c1cncc(Br)c1 | nt | 13 | -1 | 0
C#CCNC(=O)C[C@H]1C[C@@]2(C(=O)OC)C(=C[C@H](COCc3ccccc3)O[C@@H]2C)N(Cc2ccco2)C1=O | nt | -3 | nt | nt
O=C(Nc1cccnc1)c1noc2c1CCCC2 | 15 | 5 | 11* | 6
